Data from PubChem BioAssay (NCI).
This is part of a sample that, as a whole, favours compounds with a hit. Of some 83,000 tested, about 20% had one in any assay.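 Interpretation: 100, growth as untreated; towards 0, rising growth inhibition; 0, no net growth; 0 to -100, cell death. Compounds scoring below 10 were considered active.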 Unmarked numbers belong to inactive results. Calls of active or inactive are those of the source.

Key:
Assay in all cases: NCI-60 one-dose screen, 48 h (100 = growth as untreated, 0 = no growth, -100 = all killed)
[1] = tested on: DU-145 prostate; details: 10 µM unless noted
[2] = tested on: K-562 leukemia; details: 10 µM unless noted
[3] = tested on: MALME-3M melanoma; details: 10 µM unless noted
[4] = tested on: MDA-MB-231 breast; details: 10 µM unless noted
[5] = tested on: RXF 393 renal; details: 10 µM unless noted
[6] = tested on: SF-268 CNS; details: 10 µM unless noted
[7] = tested on: SF-295 CNS; details: 10 µM unless noted
[8] = tested on: SF-539 CNS; details: 10 µM unless noted
[9] = tested on: UACC-257 melanoma; details: 10 µM
[10] = tested on: HCT-15 colon; details: 10 µM unless noted
[11] = tested on: HT29 colon; details: 10 µM unless noted
[12] = tested on: SNB-75 CNS; details: 10 µM unless noted
[13] = tested on: SNB-19 CNS; details: 10 µM unless noted
[14] = tested on: U251 CNS; details: 10 µM unless noted
[15] = tested on: PC-3 prostate; details: 10 µM unless noted
[16] = tested on: SK-MEL-5 melanoma; details: 10 µM unless noted
[17] = tested on: UACC-62 melanoma; details: 10 µM unless noted
[18] = tested on: LOX IMVI melanoma; details: 10 µM unless noted
[19] = tested on: SK-MEL-28 melanoma; details: 10 µM unless noted

SMILES	growth [1]	growth [2]	growth [3]	growth [4]	growth [5]	growth [6]	growth [7]	growth [8]	growth [9]	growth [10]	growth [11]	growth [12]	growth [13]	growth [14]	growth [15]	growth [16]	growth [17]	growth [18]	growth [19]
Oc1ccc(CSc2nnc(-c3ccc(Oc4ccccc4)cc3)o2)c2cccnc12	45.6%	9.13% (active)	70.8%	45.5%	60.6%	28.8%	1.44% (active)	31.6%	45.1%	9.07% (active)	94.4%	-25.3% (active)	17.3%	-4.12% (active)	20.4%	16.6%	22.6%	19.8%	52.2%
O=C(NCCCNc1cc(-c2cn(-c3ccccc3)nc2-c2cccc(O)c2)ccn1)Nc1cc(C(F)(F)F)cc(C(F)(F)F)c1	95.8%	50.7%	67%	66.8%	8.69% (active)	60.6%	45.3%	74.9%	82.3%	33.4%	31.7%	64.2%	68.5%	51.5%	39.9%	55.7%	73%	81.2%	83.7%
Cc1cc2nc(C(Cl)Cl)nc(-c3ccco3)n2n1	-12.5% (active)	89.7%	108%	64.2%	12.5%	81.2%	20.3%	66.1%	92.9%	72%	37.2%	94.5%	62.8%	53.8%	73%	97.8%	78.2%	93.4%	87.6%
ClC(Cl)c1nc(-c2cccs2)n2nc(-c3ccccc3)cc2n1	-24.3% (active)	27.9%	67.7%	-26.9% (active)	-73.2% (active)	6.38% (active)	-27.6% (active)	-44% (active)	16.3%	0.506% (active)	-3.99% (active)	48%	-5.22% (active)	-9.39% (active)	-32.3% (active)	89.8%	23.6%	83.5%	-45.9% (active)
Nc1cc(F)ccc1NC(=O)c1ccc(NC(=O)C/C=C/c2cccnc2)cn1	-3.71% (active)	20%	11.6%	45.3%	-17.5% (active)	30.8%	22.3%	6.21% (active)	17.8%	19.8%	11.4%	31.9%	31.7%	17.9%	36.9%	-58.1% (active)	5.97% (active)	16.6%	-9.71% (active)
COc1ccc(N)cc1C(=O)Nc1cccc(-c2cc(=O)c3c(OC)c(OC)c(OC)cc3o2)c1	59.1%	46.6%	89.4%	60.2%	50.4%	68.3%	63.8%	64.4%	98.9%	44.7%	56.5%	93.1%	76.6%	49.9%	74.1%	41%	61.2%	44.3%	86.6%
C#Cc1ccc(NC(=O)c2ccc(/C=C/C(=O)c3nccn3C)cc2)c(F)c1	27.5%	12%	89.8%	23.6%	10.5%	28%	26.1%	-22.5% (active)	64.7%	7.76% (active)	15.8%	17.7%	23%	5.03% (active)	29.9%	60.5%	29.9%	-60.8% (active)	84%
CN1C(=O)N(C)C2C1NN=c1s/c(=C\c3ccccn3)c(=O)n12 (stereo not given)	108%	93.9%	92.7%	98%	102%	99.9%	99.8%	96.3%	96.4%	79.4%	102%	93%	96.8%	101%	94.8%	102%	90.6%	100%	107%
N=c1c2cc(-c3ccccc3)oc2ncn1/N=C/c1ccccc1	96.7%	27.6%	48.9%	95.1%	49.4%	89%	84.3%	85.8%	85.6%	36.9%	73.6%	67%	87.5%	84.7%	71.9%	90.8%	47.6%	66.3%	83.4%
COc1ccc(S(=O)(=O)NCCCNc2nccc(-n3cnc4ccccc43)n2)cc1	100%	78.8%	107%	84.1%	80.6%	91.6%	90.5%	83.9%	100%	92.3%	99.7%	88.2%	100%	94.5%	89.7%	70.1%	76.3%	93.4%	106%
Cn1ccnc1C(=O)/C=C/c1ccc(C(=O)Nc2ccc(NC(=O)CCNC(=O)c3csc(Br)n3)cc2)cc1	11.9%	16%	102%	72.9%	68.2%	62.2%	81.3%	7.51% (active)	88.6%	28.6%	13.2%	71.2%	60.6%	23.9%	48%	98.8%	68.3%	11.5%	89.3%
O=C(c1cccc(F)c1)n1ccc2cc(NC(=S)Nc3cccnc3)ccc21	102%	96%	92.7%	106%	108%	95.7%	97.3%	99.8%	97.4%	89.6%	103%	90.6%	86.5%	95.1%	96.5%	99.6%	86.8%	99%	106%
O=C(NCCCNc1cc(-c2cn(-c3ccccc3)nc2-c2cccc(O)c2)ccn1)Nc1ccc(F)cc1	31.4%	5.52% (active)	-27.3% (active)	0.136% (active)	-34.9% (active)	18%	-44.3% (active)	6.41% (active)	-51.9% (active)	-11.7% (active)	3.6% (active)	6.84% (active)	26.9%	3.22% (active)	16%	-55% (active)	8.05% (active)	6.07% (active)	-61.3% (active)
COc1cc(/C=C/C(=O)c2ccc(NC(=O)CSc3nnc(-c4ccc5nc(-c6ccccc6)[nH]c5c4)o3)cc2)cc(OC)c1OC	91%	58.3%	109%	93.6%	-6.89% (active)	97.7%	105%	82.5%	87.6%	87.6%	104%	81.1%	84.4%	80.6%	99%	92.2%	83%	56%	93.4%
N#Cc1c(NC(=O)c2ccccc2C(F)(F)F)sc2c1CCC(=O)C2	33.8%	10.9%	-17.3% (active)	3.09% (active)	-23.8% (active)	18.9%	11%	-28.9% (active)	-9.8% (active)	-32.3% (active)	8.88% (active)	20.1%	15.5%	16.3%	13%	-75.5% (active)	-26.9% (active)	6.27% (active)	-14.9% (active)
